Screening results deposited in PubChem by National Center for Advancing Translational Sciences (NCATS).
Rows were chosen to be rich in hits. Some 4.8% of all compounds tested hit in one or more screens of this group.
DRD3 antagonist = blocks the human D3 dopamine receptor | P35462 | D3R cells, DiscoveRx beta-arrestin luminescence, antagonist mode; stronger effect = lower value | max response, negative = inhibition, % | 2.5% of 360,000 active | AID 652054; in the data active means max response below about -50%; inconclusive means no clear call, values can overlap the other calls; further: on the % scale 0 is the no-effect control and ±100 the full control effect
Target sequence (P35462 whole entry, looked up): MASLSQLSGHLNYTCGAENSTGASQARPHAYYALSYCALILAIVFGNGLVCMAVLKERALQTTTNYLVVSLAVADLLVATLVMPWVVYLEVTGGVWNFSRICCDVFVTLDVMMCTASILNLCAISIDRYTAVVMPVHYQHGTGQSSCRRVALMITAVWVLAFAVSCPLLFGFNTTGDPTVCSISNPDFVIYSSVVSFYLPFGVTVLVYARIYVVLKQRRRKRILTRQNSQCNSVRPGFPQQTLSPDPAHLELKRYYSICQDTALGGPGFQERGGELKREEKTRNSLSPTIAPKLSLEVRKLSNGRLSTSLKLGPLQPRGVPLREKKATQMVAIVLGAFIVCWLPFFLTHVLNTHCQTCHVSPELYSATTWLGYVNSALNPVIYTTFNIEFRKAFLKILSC
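Cells expressing the human receptor were seeded at 1500 cells/well, incubated overnight at 37 degrees C in 5% CO2, then exposed to library compounds with dopamine controls for 90 minutes at 37 degrees C before luminescent detection.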
S2 tox = cell viability loss in ATXN counter-screen; S2 cells (HEK-293 line with an ATXN2-luciferase reporter) viability, CellTiter-Fluor protease fluorescence, 24 h; Potency, µM (top dose mostly 56.7 µM), actives largely listed as cytotoxic; 0.49% of 400,000 active; AID 651635; further: potency means the concentration at half of the fitted maximal effect; nearly all actives have a fitted effect of over 40% in size
TGFb SMAD3 inh = blocks TGF-b signaling; Potency, µM (top dose mostly 46.1 µM), inactives show top-dose activity, negative = inhibition, most hits filed as inhibitors; HepG2 CAGA-GFP TGF-b/SMAD3 reporter, GFP fluorescence, 18 h; TGF-beta stimulated, 500 pg/mL final; 1.2% of 410,000 active; AID 588855; further: potency means the concentration at half of the fitted maximal effect; on the % scale 0 is the no-effect control and ±100 the full control effect; nearly all actives have a fitted effect of over 65% in size
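Read-out: total well GFP (ex488/em500-530) summed from mean per-cell fluorescence. Cells: HEPG2 CAGA-GFP, 1% FBS DMEM, 18 h at 37 degrees C with 500 pg/mL final TGF-beta. Unstimulated wells served as the full-inhibition control; stimulated DMSO wells = 0%.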
D3 ag = D3 dopamine receptor (human) agonism; P35462; D3R DiscoveRx beta-arrestin cells, luminescence, 90 min; max activation, %; 0.58% of 410,000 active; in the data active means max activation above about 30%; further: 0% is about no effect
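Agonist mode: compounds and dopamine controls were applied to plated cells for 90 min at 37 degrees C after an overnight attachment at 1500 cells/well. Luminescent read-out followed 30 - 60 minutes at room temperature with DiscoveRx detection reagent.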
ATXN2 expr inh = ATXN2 expression inhibition. AID 1745845. 0.72% of 360,000 active. Potency, µM (series often up to 57 µM), without a hit: at the highest dose activity change, negative = inhibition, usual class: inhibitors. HEK-293 ATXN2-luciferase reporter, luminescence, 24 h; further: potency means the concentration at half of the fitted maximal effect; on the % scale 0 is the no-effect control and ±100 the full control effect; nearly all actives have a fitted effect of over 55% in size
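ATXN2-luciferase reporter cells (luciferase flanked by upstream and downstream ATXN2 gene portions) were treated 24 h at 37 °C with compounds at up to 57 uM. SteadyGlo luminescence gave expression; GF-AFC fluorescence gave viability.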
HepG2 tox = kills HepG2 cells in TGF-b inhibitor counter-screen | HepG2 CAGA-GFP viability, ATP luminescence, 18 h | Potency, µM (series often up to 46.1 µM), inactives show at the highest dose activity change, negative = cytotoxicity, actives largely listed as cytotoxic | 0.76% of 410,000 active; further: potency means the concentration at half of the fitted maximal effect
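HepG2 CAGA-GFP cells (1000/well, DMEM with 1% FBS) received compound, then TGF-beta at 500 pg/mL final, and were incubated 18 hours at 37 degrees C. Viability was read by CellTiter-Glo luminescence. Media-only wells were set as complete cell-killing and DMSO as no toxicity.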
* = called active by the depositor; ! = a repeat was not active; [ ] = dose if it differs, or a comment. Unless noted, the call rests on the fitted dose curve; in most records, active means well fitted curve in the direction sought with a large enough effect; inconclusive means small, poorly fitted or top-dose-only effect, or another doubt; inactive means no such curve, though single readings can be large; an effect the other way counts as inactive or inconclusive.

For Cc1cccc(C2CN(C)CCc3c2cc(O)c(O)c3Cl)c1 (stereo unspecified) the results were DRD3 antagonist -26, S2 tox inconclusive, TGFb SMAD3 inh -11%, D3 ag 18, ATXN2 expr inh inconclusive and HepG2 tox 2%.
Screening Cc1cc2c(c(C)c1CCO[C@@H]1O[C@H](CO)[C@@H](O)[C@H](O)[C@H]1O)C(=O)[C@@H](C)[C@@H]2O returned DRD3 antagonist -28, S2 tox inconclusive, TGFb SMAD3 inh inconclusive, D3 ag 14, ATXN2 expr inh inconclusive and HepG2 tox -2%.
Screening Cn1c(-c2ccccc2)cc(=O)cc1-c1ccccc1 returned DRD3 antagonist -28, S2 tox inactive, TGFb SMAD3 inh 22%, D3 ag -11 and HepG2 tox -1%.
Screening C[C@@H]1NC(=O)[C@@H](N)CNC(=O)[C@H](C2CCNC(N)=N2)NC(=O)/C(=C/NC(N)=O)NC(=O)[C@H](CNC(=O)C[C@@H](N)CCCN)NC1=O (stereo partly specified) returned S2 tox inactive and D3 ag -12.
`O=C(NN1C(=O)/C(=C/c2ccc(O)c([N+](=O)[O-])c2)SC1=S)c1ccccc1Cl` gave DRD3 antagonist -74*, S2 tox inconclusive, TGFb SMAD3 inh inconclusive, D3 ag -31, ATXN2 expr inh -3% and HepG2 tox -10%.
C=C1C(=O)OC2C1CCC(C)=C1C(=O)C3OC3(C)C12 (stereo unspecified) was read as DRD3 antagonist -129*, S2 tox 8.9µM*, TGFb SMAD3 inh 4.5µM*, D3 ag -58, ATXN2 expr inh 7.1µM* and HepG2 tox 4.5µM*.
C/C(=N\NC(=O)C(C)Oc1ccc([N+](=O)[O-])cc1)c1ccccn1 (stereo unspecified) was read as DRD3 antagonist -106*, S2 tox 7.1µM*, TGFb SMAD3 inh inconclusive, D3 ag -90, ATXN2 expr inh inconclusive and HepG2 tox -26%.
Screening COc1ccc(S(=O)(=O)N2CCN(CCOc3ccccc3Cl)CC2)cc1OC returned DRD3 antagonist -22, S2 tox inactive, TGFb SMAD3 inh inconclusive, D3 ag 36*, ATXN2 expr inh inconclusive and HepG2 tox -6%.
`O=C(C[N+]12CCCc3cccc(c31)CCC2)c1ccc2ccccc2c1` gave TGFb SMAD3 inh -28% and HepG2 tox -8%.
Screening O=C(c1ccccc1)c1cccn1CC(=O)N1CCc2ccccc2C1 returned DRD3 antagonist -54*, S2 tox inactive, TGFb SMAD3 inh -20%, D3 ag -14, ATXN2 expr inh 3%[11.3 µM] and HepG2 tox 0%.
For COc1ccccc1N1CCN(C(=O)C2CCCN(S(=O)(=O)c3ccc4c(c3)CCCN4C(C)=O)C2)CC1 (stereo unspecified) the results were DRD3 antagonist 7, S2 tox inconclusive, TGFb SMAD3 inh inconclusive, D3 ag 2, ATXN2 expr inh 18µM*! and HepG2 tox -7%.
Cc1c(NC(=O)CN2C(=O)c3ccccc3S2(=O)=O)c(=O)n(-c2ccccc2)n1C was read as DRD3 antagonist -55*, S2 tox inactive, TGFb SMAD3 inh 0%, D3 ag 9, ATXN2 expr inh 10% and HepG2 tox 0%.
COc1ccc(-c2noc(CSc3nnc(-c4ccncc4)n3-c3ccc(C)c(C)c3)n2)cc1 was read as TGFb SMAD3 inh -17%, D3 ag 1 and HepG2 tox -35%.
`Cc1cc(C)c(S(=O)(=O)Nc2ccc3oc4c(c3c2)CCCC4)cc1C` gave S2 tox inactive, TGFb SMAD3 inh inconclusive, D3 ag -8, ATXN2 expr inh -36% and HepG2 tox -89%.
For COC(=O)c1ccc(NC(=O)CCN2CCCCC2)cc1 the results were DRD3 antagonist -52*!, S2 tox inactive, TGFb SMAD3 inh -1%, D3 ag -4, ATXN2 expr inh 4% and HepG2 tox -36%.
Screening Cc1cccc(N2CCN(C(=O)c3cc4ccc5cccnc5c4[nH]3)CC2C)c1 (stereo unspecified) returned TGFb SMAD3 inh inconclusive, D3 ag 4 and HepG2 tox -35%.
For O=C(CSc1nc2c([nH]c3ccccc32)c(=O)n1-c1ccc(Cl)cc1)N1CCOCC1 the results were S2 tox inactive, TGFb SMAD3 inh 4%, D3 ag -4, ATXN2 expr inh 10% and HepG2 tox 0%.
O=C(Nc1sc2c(c1C(=O)NCCO)CCCC2)c1ccco1 was read as DRD3 antagonist 25, S2 tox inactive, TGFb SMAD3 inh -2%, D3 ag 17, ATXN2 expr inh 10% and HepG2 tox 4%.
`Cc1ccc(NC(=O)COC(=O)C2CC3C=CC2C3)cc1S(=O)(=O)N1CCCCC1` (stereo unspecified) gave DRD3 antagonist 1, S2 tox inactive, TGFb SMAD3 inh 12%, D3 ag 47*, ATXN2 expr inh -11% and HepG2 tox 12%.
C=CCNC(=S)NNC(=O)c1cccn(Cc2ccc(Cl)cc2)c1=O was read as DRD3 antagonist -67*, TGFb SMAD3 inh 9%, D3 ag -4 and HepG2 tox -8%.
Screening CN(C)CC1CCCCC1C1(O)c2ccccc2CSc2sccc21 (stereo unspecified) returned DRD3 antagonist -73*, S2 tox inactive, TGFb SMAD3 inh -19%, D3 ag 1, ATXN2 expr inh 0% and HepG2 tox -69%.
CC1(C)Oc2ccc3ccc(=O)oc3c2C(/C=N/O)=C1Cl was read as DRD3 antagonist 7, S2 tox inactive, TGFb SMAD3 inh 12%, D3 ag 1, ATXN2 expr inh 3% and HepG2 tox 6%.
For CCOC(=O)c1c(NC(C)=O)sc2c(OC)c(Br)ccc12 the results were DRD3 antagonist 17, S2 tox inactive, TGFb SMAD3 inh 1%, D3 ag 11, ATXN2 expr inh -23% and HepG2 tox 9%.
For COC(CNC(=O)c1ccc2c3c(onc13)-c1ccccc1C2=O)OC the results were DRD3 antagonist 1, TGFb SMAD3 inh 11µM*, D3 ag 1, ATXN2 expr inh inconclusive and HepG2 tox -95%.
COc1ccc(Nc2nc(NCc3ccco3)nc(N/N=C/c3ccccc3)n2)cc1 was read as DRD3 antagonist -51*, S2 tox inactive, TGFb SMAD3 inh 26%, D3 ag -6, ATXN2 expr inh -4% and HepG2 tox 2%.
COc1ccccc1C1CC(=O)Nc2cc3c(cc21)OCCO3 (stereo unspecified) was read as DRD3 antagonist 20, S2 tox inconclusive, TGFb SMAD3 inh inconclusive, D3 ag 15, ATXN2 expr inh -17% and HepG2 tox -12%.
